Bioassay records as filed in PubChem.
AHR activator: AHR activators, primary screen, cell-based, luminescence, luciferase reporter, human. AHR-responsive luciferase reporter cells. activation, % at 5 µM. 2.5% of 320,000 active. AID 2796, 2010; in the data active = activation above about 47%;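 also: 0% = vehicle wells and 100% = reference agonist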
Target sequence (P35869 whole entry, looked up): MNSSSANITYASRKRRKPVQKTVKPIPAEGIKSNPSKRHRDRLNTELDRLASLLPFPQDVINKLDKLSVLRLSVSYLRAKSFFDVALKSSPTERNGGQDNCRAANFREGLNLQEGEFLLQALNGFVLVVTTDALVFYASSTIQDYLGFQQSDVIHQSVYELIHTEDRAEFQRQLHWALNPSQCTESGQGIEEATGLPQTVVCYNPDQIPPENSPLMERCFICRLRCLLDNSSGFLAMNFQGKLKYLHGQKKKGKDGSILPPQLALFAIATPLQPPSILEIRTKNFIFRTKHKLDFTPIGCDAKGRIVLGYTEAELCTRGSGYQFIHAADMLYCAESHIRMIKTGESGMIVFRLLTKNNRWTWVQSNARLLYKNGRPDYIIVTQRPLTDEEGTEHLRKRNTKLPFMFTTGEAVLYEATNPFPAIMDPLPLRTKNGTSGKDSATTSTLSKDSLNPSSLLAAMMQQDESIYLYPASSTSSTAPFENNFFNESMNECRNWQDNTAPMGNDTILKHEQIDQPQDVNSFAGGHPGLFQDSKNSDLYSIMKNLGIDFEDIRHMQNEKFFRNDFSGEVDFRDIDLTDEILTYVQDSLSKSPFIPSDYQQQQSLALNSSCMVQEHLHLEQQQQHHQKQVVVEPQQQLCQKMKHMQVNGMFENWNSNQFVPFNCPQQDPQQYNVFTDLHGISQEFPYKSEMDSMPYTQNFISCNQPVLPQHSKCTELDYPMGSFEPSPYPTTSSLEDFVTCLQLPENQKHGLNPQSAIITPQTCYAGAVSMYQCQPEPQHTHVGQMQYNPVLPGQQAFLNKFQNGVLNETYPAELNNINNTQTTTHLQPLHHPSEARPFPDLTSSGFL
ADAM10 inh: human ADAM10 inhibitors, primary screen, biochemical, QFRET, HTS | Disintegrin and metalloproteinase domain-containing protein 10 (Homo sapiens), O14672 | recombinant ADAM10, EDANS/DABCYL FRET peptide cleavage, 3 h | inhibition, % at 7 µM | 0.62% of 370,000 active;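 active = inhibition above a per-campaign cutoff equal to the mean of compounds falling between control-based bounds plus 3 SD, cut at about 20% in these data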;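 also: 0% = DMSO wells while the 100% control is not disclosed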
KLK7 zymogen act: proKLK7 zymogen activators, primary screen, biochemical, fluorescence intensity; Kallikrein-7 (Homo sapiens), P49862; purified proKLK7, EDANS-DABCYL substrate fluorescence; 100% is mature enzyme control, 0% vehicle; activation, % at 7 µM; 0.9% of 370,000 active;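 active = activation above the mean of all tested compounds plus 3 SD, computed per campaign excluding outliers beyond control limits, cut at about 13% in these data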
NR3A LBD binder: binders of NR3A ligand-binding domain, primary screen, biophysical, differential scanning fluorimetry, uHTS. Glutamate receptor ionotropic, NMDA 3A (GRIN3A) ligand-binding domain. AID 1259313, 2017. NR3A LBD differential scanning fluorimetry, Tm shift; 0% = protein alone, 100% = glycine-bound protein. 2.5% of 340,000 active. Tm shift relative to glycine control, % at 25 µM;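 active = melting temperature shift of at least 10% of the positive control shift, at one fixed dose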
rCAG RNA binder: binders of r(CAG) RNA repeats, primary screen, biochemical, fluorescence. AID 651821, 2012. r(CAG) RNA repeat, TO-PRO-1 dye displacement fluorescence. 1.3% of 370,000 active. inhibition, % at 3 µM;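 active = inhibition above the plate cutoff, the mean of all test compounds on that plate plus 3 SD, cut at about 35% in these data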;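 also: 0% = DMSO alone and 100% = 100 µM mitoxantrone as full dye displacement; higher means more dye released from RNA so lower well fluorescence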
ADAM17 inh: ADAM17 inhibitors, primary screen, biochemical, QFRET; Disintegrin and metalloproteinase domain-containing protein 17 (Homo sapiens), P78536; recombinant ADAM17, EDANS/DABCYL FRET peptide cleavage; inhibition, % at 6.95 µM; 0.83% of 370,000 active; AID 720648, 2013;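 active = inhibition above the mean of compounds lying between control limits plus 3 SD, set per campaign, cut at about 8.5% in these data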;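 also: 0% = DMSO-only wells as the low control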
* = called active by the depositor; i = inactive; nt = not tested or not shown. This is a sample that favours compounds with a hit; in the whole collection about 7% have one here.

SMILES	AHR activator	ADAM10 inh	KLK7 zymogen act	NR3A LBD binder	rCAG RNA binder	ADAM17 inh
C[C@@H]1CCCN1c1cccc2c1S(=O)(=O)N(C1CC1)CCCO2	nt	-11	1	nt	6	-2
Cc1c(C(=O)Nc2nccs2)oc2ccc(F)cc12	40	-2	0	1	0	-7
COc1ccc([C@@]23CCN=C2c2[nH]c4ccccc4c2CCN3)c(N)c1	nt	-11	nt	nt	nt	-8
C[C@H]1CN(S(=O)(=O)c2c(F)cccc2F)CCN1S(=O)(=O)c1ccc2c(c1)OCCO2	-1	0	0	11*	-6	-2
Oc1ccc(-c2nc(-c3ccc(O)c(O)c3)cs2)cc1	2	-13	-8	21*	23	-7
O=C(Nc1ccccc1C(=O)Nc1nccs1)c1ccccc1	nt	-20	1	nt	5	-6
O=C(Cn1cnc2ccccc2c1=O)Nc1ccc(S(=O)(=O)N2CCCC2)cc1	2	0	0	-1	4	3
CCOP(=O)(OCC)C(NC(=O)Nc1ccc(C)c(Cl)c1)c1ccccc1 (stereo not drawn)	12	7	0	24*	-2	9
COc1ccc(/C=C(\NC(=O)c2cccs2)C(=O)NC(C)(C)C)cc1OC	2	2	0	0	0	-6
COC(=O)c1sccc1NC(=O)Nc1cccc(F)c1	34	-4	0	10*	2	0
Cc1ccc(Cn2c(=N)c(C(=O)NCC3CCCO3)cc3c(=O)n4cccc(C)c4nc32)cc1 (stereo not drawn)	10	i	2	9	7	i
O=C(Nc1nc2ccc(Cl)cc2s1)c1ccc(Br)o1	20	-5	0	9	15	-6
O=C(Nc1ccc(F)cc1F)Nc1sccc1-c1nc2ccccc2s1	29	-17	-16	21*	22	-7
COc1ccc2cc(C(=O)Nc3ccc(Cl)cc3)sc(=O)c2c1OC	-2	9	0	22*	8	1
CN1CCc2c(sc(/N=C/c3c[nH]c4ccccc34)c2C#N)C1	48*	-114	1	-7	-16	-43
CC1=CN(S(=O)(=O)c2ccc(C)cc2)C[C@@H]2c3ccccc3N(S(=O)(=O)c3ccc(C)cc3)[C@H]12	nt	-17	0	17*	7	-1
CCN(c1cccc(C)c1)S(=O)(=O)c1cn(CC(=O)OC)c2ccc([N+](=O)[O-])cc12	2	-3	0	-4	1	-2
O=c1c2c(nc3c(-c4ccc(Cl)cc4)c[nH]n13)CCCC2	67*	-1	-2	-9	9	-7
Cc1c(NS(=O)(=O)c2cc(C(=O)N(C)Cc3ccccc3)ccc2Cl)c(=O)n(-c2ccccc2)n1C	0	-13	0	0	6	-2
CCOc1ccccc1NC(=O)c1ccc2c(c1)C(=O)N(CC1CCCO1)C2=O (stereo not drawn)	73*	8	-1	-26	-4	-8
Clc1ccccc1N=Nc1ccccn1	nt	-8	0	13*	-10	-2
COCCNC(=O)Cn1cnc2sc(C)c(S(=O)(=O)N3CCC(C)CC3)c2c1=O	-1	-2	-1	-4	-2	-4
CC1CCCCC12NC(=O)N(CC(=O)Nc1ccc(N3CCOCC3)cc1)C2=O (stereo not drawn)	4	1	-1	-3	-2	1
O=C(N/N=C/c1ccc(O)cc1)c1cc(-c2ccc3c(c2)OCO3)n[nH]1	76*	1	-1	28*	7	1
Cc1cc(NS(=O)(=O)c2ccc(NC(=O)Cc3ccc(Cl)c(F)c3)cc2)no1	nt	-10	0	nt	22	-5
SMILES	AHR activator	ADAM10 inh	KLK7 zymogen act	NR3A LBD binder	rCAG RNA binder	ADAM17 inh
CC(C)CNc1cccc2c1S(=O)(=O)N(Cc1cn(Cc3ccc(C(F)(F)F)cc3)nn1)Cc1ccccc1O2	nt	-25	-11	nt	6	-5
CCCCNc1ccc2c(c1)OC[C@H](Cc1ccccc1)NS2(=O)=O	nt	-10	0	nt	1	-2
C=CCN1C(=O)[C@@H](CC(=O)NCC2CCCCC2)[C@]2(C(=O)OCC)CCCCC/C=C/12	nt	2	0	nt	1	3
Cc1nc(NC(C)C)c2cnn(CCc3ccccc3)c2n1	59*	-4	0	1	-5	-7
O=C(N/N=C/c1ccccn1)c1c[nH]c2ccccc12	57*	-13	0	4	0	-3
COC(=O)[C@]1(C#N)CC(=O)N(Cc2ccc(Cl)cc2)[C@@H]1c1ccc(OC)cc1	nt	-3	0	nt	2	1
CCc1nnc(NS(=O)(=O)c2ccc(NC(=O)/C=C/C(=O)O)cc2)s1	-4	5	0	0	7	0
CCCCC(=O)NCCc1ccc(OC)cc1	8	0	1	-1	-4	-2
S=C(NC1CCCC1)N1CCN(c2ccccn2)CC1	57*	-11	-1	0	-1	-2
COc1ccccc1-c1csc(C(O)c2ccccc2)n1 (stereo not drawn)	nt	-3	0	nt	0	3
COc1ccc(-c2cc(C(F)F)n3ncc(C(=O)N4CCN5CCCC5C4)c3n2)cc1 (stereo not drawn)	-1	i	24*	-2	5	-159
O=[N+]([O-])c1ccc(/C=N/Nc2ncc(-c3ccccc3)cn2)cc1	nt	-1	0	-1	-2	-1
CCCCNC(=O)C[C@H]1C[C@@]2(C(=O)OC)C(=C[C@H](C(C)(C)C)O[C@@H]2C)N(Cc2ccc3c(c2)OCO3)C1=O	nt	5	0	nt	0	2
CCOc1ccc(C(=O)Nc2ccc(NC(=O)c3ccccc3)cc2)cc1Br	-2	5	0	29*	2	0
COc1ccc(C(=O)Nc2ccc(C(=O)Nc3cccc(C)c3)cc2)cc1	-5	0	0	14*	-1	1
CC(C)C(=O)Nc1nc2cc3c(cc2s1)OCCO3	37	4	0	1	1	-1
CN(C)S(=O)(=O)c1ccc(-c2csc(N/N=C/c3ccc(O)cc3)n2)cc1	-7	-3	0	23*	32	-1
COc1ccc(/C=N\NC(=O)c2cccc(F)c2)cc1COc1ccccc1	64*	10	-3	16*	8	4
CCCCOCCCNC(=O)C[C@H]1C[C@@]2(C(=O)OC)C(=C[C@H](C(C)C)O[C@@H]2C2CC2)N(Cc2ccco2)C1=O	nt	5	0	nt	1	1
O=C(CCC1CCCCC1)NCCS(=O)(=O)N1CCN(c2ccc(F)cc2)CC1	2	-2	0	14*	-6	-2
CC(C)C[C@H](NC1(C(=O)NC2CCCCC2)CCN(C)CC1)C(=O)NCC(c1ccccc1)c1ccccc1	nt	-3	nt	nt	nt	-5
